{"source": "PubChem BioAssay AID504727", "about": "(Broad Institute, 2011)", "note": "Calls of active or inactive are those of the source.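 The calls were made as follows: active = fitted half-maximal concentration AC50 at or below ten times the highest valid tested dose, with signal falling as DNA is displaced (actives reach about 34 µM in these data); inconclusive = flat fit at moderate signal loss, or poor fit quality; inactive = the rest, including signal rising instead of falling.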"}
{"assay": "DNA intercalators displacing acridine orange, dose response, artefact control for KSHV LANA DNA-binding inhibitor project, biochemical, fluorescence polarization, cherry-picked samples, set 2 (AID 504727)", "conditions": "AC50: Acridine orange-DNA displacement; series mostly up to 35 µM"}
{"smiles": "CC(C)Cc1nc(SCC(=O)Nc2nnc(CC(C)C)s2)n[nH]1", "AC50": "inactive"}
{"smiles": "O=C(/C=N/NC(=O)c1ccc(Cl)cc1Cl)c1ccccc1", "AC50": "inactive"}
{"smiles": "NC(=S)N/N=C/c1cn(CCC(=O)O)nc1-c1cccc(Br)c1", "AC50": "inactive"}
{"smiles": "COc1cc(OC)cc(C(=O)NC2CC3CCC(C2)N3C)c1", "note": "(stereo unspecified)", "AC50": "inactive"}
{"smiles": "O=C1C=CC2=C3c4cc(O)c(O)cc4CC3(O)COC2=C1O", "note": "(stereo unspecified)", "AC50": "inactive"}
{"smiles": "COc1ccc(C(=O)N/N=C/c2ccc(OC)c(COc3ccccc3)c2)cc1", "AC50": "inactive"}
{"smiles": "CN(C)C(=O)c1ccc(NC(=O)COC(=O)C2(c3ccccc3)CCCC2)cc1", "AC50": "inactive"}
{"smiles": "Nc1c(/C=C2/C=CC(=O)C(O)=C2)c(=O)nc2sc(CC(=O)N3CCCC3)nn12", "AC50": "inactive"}
{"smiles": "COc1ccc(N(CC(=O)NCc2ccc3c(c2)OCO3)C(=O)c2csnn2)cc1", "AC50": "inactive"}
{"smiles": "CCN(CC)C(=O)C1c2ccccc2Oc2ccccc21", "AC50": "inactive"}
{"smiles": "CCCN(CCC)C(=O)C1c2ccccc2Oc2ccccc21", "AC50": "inactive"}
{"smiles": "CN1CCN(C(=S)c2ccc(N(C)C)cc2)CC1", "AC50": "inactive"}
{"smiles": "Cc1ccc(CSc2ncnc3onc(C)c23)cc1", "AC50": "inactive"}
{"smiles": "CN(N=Nc1ccc([N+](=O)[O-])cc1)c1ccccc1", "AC50": "11 µM (active)"}
{"smiles": "COc1ccc(N(C(=O)c2ccc(Cl)cc2)C2=CC3CCC(C2)N3C)cc1", "note": "(stereo unspecified)", "AC50": "inactive"}
{"smiles": "CCOC(=O)C1Nc2ccccc2C2C(O)C(O)CC12", "note": "(stereo unspecified)", "AC50": "inactive"}
{"smiles": "COc1ccc(N=C2SC(CC(=O)Nc3ccccc3)C(=O)N2Cc2ccco2)cc1", "note": "(stereo unspecified)", "AC50": "inactive"}
{"smiles": "COc1ccc(Br)cc1CNC(=O)CCCc1cn(C)c2ccccc12", "AC50": "inactive"}
{"smiles": "CCn1c(CN2CCCCC2)nc2cc(S(=O)(=O)N3CCCCC3)ccc21", "AC50": "inactive"}
{"smiles": "Cc1n[nH]c(C)c1N1C(=O)c2cccc3c(N4CCCCCC4)ccc(c23)C1=O", "AC50": "33.6 µM (active)"}
{"smiles": "CSc1ncccc1C(=O)OCCCC(=O)c1ccc(F)cc1", "AC50": "inactive"}
